SMILES strings stand for the structures. Values without a mark were called inactive. Records with an inconclusive call do not appear. Activity calls are given as the source filed them. Calls come from the whole dose curve; as a rule, active = well fitted curve in the direction sought with a large enough effect; inconclusive = small, poorly fitted or top-dose-only effect, or another doubt; inactive = no such curve, though single readings can be large; an effect the other way counts as inactive or inconclusive.

Assay [1] concerns the target Glutathione peroxidase 1 (Homo sapiens) (UniProt P07203). The assay can be described thus: Primary qHTS Assay for Inhibitors of Recombinant Selenoprotein Glutathione Peroxidase 1 (GPX1) (AID 1845191). For activity, negative = inhibition: % is set by controls: 0 for no effect and ±100 for the full control effect. Note: nearly all actives have a fitted effect of over 65% in size. In a few lines: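 GPX1 10 nM, GR 100 nM, GSH 1 mM, NADPH 0.5 mM, CHP 0.5 mM (final). 30-min cpd preincubation, RT. Ex340/Em450 read t=0, t=15 min.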
(Quantitative high-throughput screening tests each substance at several concentrations.)

In assay [2] the target is Phospholipid hydroperoxide glutathione peroxidase GPX4 (Homo sapiens) (UniProt P36969). Nature of the assay: Primary qHTS Assay for Inhibitors of Recombinant Selenoprotein Glutathione Peroxidase 4 (GPX4) (AID 1845192). For activity change, negative = inhibition: series mostly up to about 50 µM; % is set by controls: 0 for no effect and ±100 for the full control effect. Note: nearly all actives have a fitted effect of over 65% in size. A digest of the protocol: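 qHTS, GR-coupled: GPX4 200 nM + cpd 30 min RT → GSH 1 mM, NADPH 0.5 mM, GR 100 nM → CHP 0.5 mM start; fluor 340/450 at t0 and t15 min; no-enzyme wells as control.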
Phospholipid hydroperoxide glutathione peroxidase GPX4 (Homo sapiens), sequence (P36969 whole entry, looked up): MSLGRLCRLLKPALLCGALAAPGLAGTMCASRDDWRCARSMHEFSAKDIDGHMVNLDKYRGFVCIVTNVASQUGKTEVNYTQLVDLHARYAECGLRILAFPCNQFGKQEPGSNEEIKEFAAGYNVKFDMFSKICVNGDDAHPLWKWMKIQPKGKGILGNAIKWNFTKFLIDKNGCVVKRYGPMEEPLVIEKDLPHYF

Assay [3] addresses Luciferin 4-monooxygenase (Photinus pyralis) (UniProt P08659). The assay can be described thus: Primary firefly luciferase (FLuc) qHTS assay for identification of artifact compounds. (AID 1845220).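 For activity change, negative = inhibition: series mostly up to about 54 µM; plate controls were DMSO vehicle for no effect and no enzyme for full effect.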 Note: nearly all actives have a fitted effect of over 60% in size. In a few lines: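 Reaction readout was CCD-imaged luminescence, taken 5 min after adding 10 nM purified firefly enzyme to compound-treated wells holding 10 uM luciferin and ATP in pH 7.6 buffer.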

Assay [4] can be described thus: Primary fluorescence-based thiol-reactive (MSTI) qHTS assay for identification of artifact compounds. (AID 1845221).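 For activity change, negative = thiol reactive: series mostly up to about 54 µM; thiol-reactive compounds lower the probe fluorescence signal.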 Note: nearly all actives have a fitted effect of over 65% in size. Note: potency is the fitted concentration of half-maximal effect. A digest of the protocol:
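Probe: MSTI 4 uM, PBS pH 7.4, 2% DMSO. Incubation 1 h, RT, light-protected. Readout fluorescence 525/598 nm.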

In assay [5] the test system is Nanoluciferase (engineered Oplophorus gracilirostris luciferase). The assay can be described thus: Primary Nanoluciferase (NLuc) qHTS assay for identification of artifact compounds. (AID 1845222).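 Note: NLuc secreted into diluted conditioned medium of S16 cells; series mostly up to about 54 µM.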 A digest of the protocol: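 Concentration-response data were obtained by luminescence after 5 min with Nano-Glo substrate at 1:100. The enzyme was diluted S16 NLuc-expressing cell medium, preincubated with compound for 15 min at RT. Curves were fitted with a 4-parameter Hill model.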

Assay [6] is described as follows: Primary redox qHTS assay for identification of artifact compounds. (AID 1845223).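 For redox activity (% of DA3003): 0% = DMSO and 100% = reference compound.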 Note: potency is the fitted concentration of half-maximal effect. A digest of the protocol: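 Redox-cycling detection via DTT (250 uM final) oxidation coupled to Amplex Red (25 uM)/HRP (250 mU/mL) in HBSS. 15 min preincubation plus 30 min after DTT, room temperature. Ex/Em 525/598 nm; 4-parameter Hill fit against DMSO and 10 uM DA3003.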

Glutathione peroxidase 1 (Homo sapiens), sequence (P07203 whole entry, looked up): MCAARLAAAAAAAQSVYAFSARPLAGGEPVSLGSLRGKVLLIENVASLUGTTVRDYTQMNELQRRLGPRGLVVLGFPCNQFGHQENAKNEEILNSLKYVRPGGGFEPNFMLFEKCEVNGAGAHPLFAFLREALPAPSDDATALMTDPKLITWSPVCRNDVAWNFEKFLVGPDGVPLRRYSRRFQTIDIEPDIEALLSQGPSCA

As for `O=C(NCC(O)CO)c1ccncc1Nc1ccc(I)cc1F` (stereo unspecified), the Potency entry in assay [1], in assay [2], in assay [3], in assay [4], in assay [5] and in assay [6] was “inactive” each time.

For the molecule `OC/C=C/C=C/[C@H]1Cc2cc(O)cc(O)c2O1`, the Potency entry in assay [1], in assay [2], in assay [3] and in assay [5] was “inactive” in each case. Besides, the Potency in assay [4] is 8.44 µM (active); in assay [6] it was 18.9 µM (active).

`C[C@@H]1O[C@@H](O[C@H]2[C@H](O[C@H]3[C@H](O[C@H]4CC[C@@]5(C)C(CC[C@]6(C)C5CC=C5[C@@H]7CC(C)(C)CC[C@]7(C(=O)O[C@@H]7O[C@H](CO)[C@@H](O[C@@H]8O[C@@H](C)[C@H](O)[C@@H](O)[C@H]8O)[C@H](O)[C@H]7O)CC[C@]56C)C4(C)C)OC[C@H](O)[C@@H]3O)O[C@H](CO)[C@@H](O)[C@@H]2O)[C@H](O)[C@H](O)[C@H]1O` (stereo partly specified): the outcome in assay [1] was “inactive [at 9.52 µM]”; in assay [3], “inactive [at 11.6 µM]”. For the same molecule, the activity change, negative = inhibition in assay [2] is 0.115% [at 9.73 µM]. Further, the activity change, negative = thiol reactive in assay [4] is 125% [at 11.5 µM]. In addition, in assay [5], the activity, negative = inhibition is 4.91% [at 11.6 µM]. In addition, the redox activity (% of DA3003) in assay [6] is 19.8% [at 11.5 µM].

As to `C[C@H](Oc1ccc(S(C)(=O)=O)cc1C(=O)N1CCN(c2ncc(C(F)(F)F)cc2F)CC1)C(F)(F)F`, the Potency entry in assay [1], in assay [2], in assay [3], in assay [4], in assay [5] and in assay [6] was “inactive” in each case.

As to `C[C@@H]1O[C@@H](O[C@H]2[C@H](OC(=O)[C@]34CCC(C)(C)C[C@H]3C3=CCC5[C@@]6(C)C[C@H](O)[C@H](O[C@@H]7O[C@H](CO)[C@@H](O)[C@H](O)[C@H]7O)[C@@](C)(CO)C6[C@H](O)C[C@@]5(C)[C@]3(C)C[C@H]4O)OC[C@H](O)[C@@H]2O)[C@H](O)[C@H](O)[C@H]1O[C@@H]1OC[C@@H](O)[C@H](O[C@H]2OC[C@](O)(CO)[C@H]2O)[C@H]1O` (stereo partly specified), the outcome in assay [1] was “inactive [at 9.52 µM]”. Besides, the activity change, negative = inhibition in assay [2] is 1.35% [at 9.73 µM]; in assay [3], 2.14% [at 11.6 µM]. For the same molecule, in assay [4], the activity change, negative = thiol reactive was 482% [at 11.5 µM]. Also, the activity, negative = inhibition in assay [5] is 4.86% [at 11.6 µM]. Further, the redox activity (% of DA3003) in assay [6] is 4.44% [at 11.5 µM].

`COc1ccc(CC2NCCc3c2[nH]c2ccc(C)cc32)cc1OC` (stereo unspecified): the Potency result in assay [1], in assay [2], in assay [3], in assay [4], in assay [5] and in assay [6] was “inactive” each time.

As for `CC(=O)O[C@@H]1c2c3c(cc(O)c2C(=O)O[C@@H]1C)O[C@@]1(C)[C@@H](O)C[C@H]2C(C)(C)C(=O)C=C[C@]2(C)[C@@H]1C3`, the Potency result in assay [1], in assay [2], in assay [3], in assay [4], in assay [5] and in assay [6] was “inactive” in each case.

Take `CC(=O)O[C@@H]1[C@H](O)[C@@H](O[C@@H]2O[C@@H](C)[C@H](O[C@@H]3OC[C@@H](O)[C@H](O[C@@H]4OC[C@@H](O)[C@H](O)[C@H]4O)[C@H]3O)[C@@H](O[C@@H]3O[C@H](CO)[C@@H](O)[C@H](O)[C@H]3O)[C@H]2O)[C@H](OC(=O)[C@]23CCC(C)(C)C[C@H]2C2=CCC4[C@@]5(C)CC[C@H](O[C@@H]6O[C@H](C(=O)O)[C@@H](O)[C@H](O[C@@H]7OC[C@@H](O)[C@H](O)[C@H]7O)[C@H]6O[C@@H]6O[C@H](CO)[C@H](O)[C@H](O)[C@H]6O)[C@@](C)(C=O)C5CC[C@@]4(C)[C@]2(C)CC3)O[C@@H]1C` (stereo partly specified): the activity, negative = inhibition in assay [1] is -4.56% [at 9.52 µM]; in assay [5], 0% [at 6.45 µM]. For the same molecule, the activity change, negative = inhibition in assay [2] was 2.64% [at 9.73 µM]; in assay [3] it was 3.61% [at 6.45 µM]. Also, the activity change, negative = thiol reactive in assay [4] is 306% [at 6.41 µM]. Also, in assay [6], the redox activity (% of DA3003) was -0.0347% [at 6.41 µM].

With `CC#CC(=O)N1CCC[C@H]1c1nc(-c2ccc(C(=O)Nc3ccccn3)cc2)c2c(N)nccn12`, the Potency entry in assay [1], in assay [2], in assay [3], in assay [4], in assay [5] and in assay [6] was “inactive” throughout.

Take `C/C1=C\CC[C@]2(C)O[C@@H]2[C@H](O)[C@H](C(C)C)[C@H](OC(=O)/C=C/c2ccccc2)C1`: the Potency entry in assay [1], in assay [2], in assay [3], in assay [4], in assay [5] and in assay [6] was “inactive” in each case.

Turning to `CCOc1ccc(S(=O)(=O)n2c(C)nc3ccccc32)cc1`, the Potency entry in assay [1], in assay [2], in assay [3], in assay [4], in assay [5] and in assay [6] was “inactive” throughout.

As to `C[C@H]1Oc2cc(cnc2N)-c2c(nn(C)c2C#N)CN(C)C(=O)c2ccc(F)cc21`, the Potency entry in assay [1], in assay [2], in assay [3], in assay [4], in assay [5] and in assay [6] was “inactive” in each case.

As to `CC1=CC(=O)C2C(C)(C)CCC[C@]2(C)[C@H]1CO` (stereo partly specified), the Potency entry in assay [1], in assay [2], in assay [3], in assay [4], in assay [5] and in assay [6] was “inactive” each time.

In the case of `CC(=O)c1cc(C(=O)N[C@@H](C)Cn2ccc(-c3ccc(C#N)c(Cl)c3)n2)[nH]n1`, the Potency result in assay [1], in assay [2], in assay [3], in assay [4], in assay [5] and in assay [6] was “inactive” throughout.

As for `Nc1nc2c(ncn2[C@@H]2O[C@@H]3COP(=O)(O)O[C@H]3[C@H]2O)c(=O)[nH]1`, the Potency result in assay [1], in assay [2], in assay [3], in assay [4], in assay [5] and in assay [6] was “inactive” throughout.

Consider `CCc1ccc(Cc2ccc3c(c2)[C@]2(OC3)O[C@H](CO)[C@@H](O)[C@H](O)[C@H]2O)cc1`, for which the Potency result in assay [1], in assay [2], in assay [3], in assay [4], in assay [5] and in assay [6] was “inactive” throughout.

As to `C/C1=C\CCC2=C[C@@H](OC2=O)c2c(C)coc2C1`, the Potency result in assay [1], in assay [2], in assay [3], in assay [5] and in assay [6] was “inactive” throughout. Also, the Potency in assay [4] was 11.9 µM (active).

As for `Nc1ncnc2c1ncn2CCNCCCCCO`, the Potency entry in assay [1], in assay [2], in assay [3], in assay [4], in assay [5] and in assay [6] was “inactive” throughout.

Regarding `CNC12CC3C[C@@](C)(C1)C[C@](C)(C3)C2`, the Potency entry in assay [1], in assay [2], in assay [3], in assay [4], in assay [5] and in assay [6] was “inactive” in each case.

For the molecule `Fc1ccc2nc(CCC#Cc3ccccn3)cn2c1`, the Potency entry in assay [1], in assay [2], in assay [3], in assay [4], in assay [5] and in assay [6] was “inactive” in each case.

With `C=C1C(=O)OC2C1C(O)CC1(C)C(O)CCC(C=O)C21` (stereo unspecified), the Potency result in assay [1], in assay [2], in assay [3], in assay [4], in assay [5] and in assay [6] was “inactive” each time.
